Reference: ChEMBL document CHEMBL4513216, “Probing the Open Global Health Chemical Diversity Library for Multistage-Active Starting Points for Next-Generation Antimalarials” (ACS Infect Dis, 2020)
Among all 69,000 compounds or so, about 8,600 (12%) showed an effect of 50% or more. Shown is part of a subset that was picked to be rich in strong results.

Tested on: Plasmodium berghei
Test: Screen against P. berghei liver stage (PbLuc), transformed with Luciferase, at 10uM
Type: functional, HepG2
Settings: tested at 10 uM

Compound | INHIBITION
CCc1nnc(CN(C)c2nc(C(C)C)nc3c2cnn3C)o1 | 53.5%
O=C(O)c1c(-c2cccnc2)ncc2c1CCN(CC1CCOC1)C2 (configuration not stated) | -21.1%
COCCN(Cc1ccccc1)C(=O)c1cnn(C)c1C | 81.5%
CCn1ncc2c1C(COC)N(C(=O)CCc1ccccc1)CC2 (configuration not stated) | 43%
Cc1nc(NCc2ccc(F)cc2)cc(C(=O)N2CCOCC2)n1 | -10.1%
CS(=O)(=O)N1CCOCC2(CN(Cc3nccs3)CCO2)C1 (configuration not stated) | 45.2%
CCNc1nc(N(C)C)nc(-n2cnc(SC)n2)n1 | 46.1%
COc1cccc(C(NCc2ccc(SC)cc2)c2nccn2C)c1 (configuration not stated) | 51.2%
CCC(c1ccccc1)c1nn2c(CN(CC)CC)nnc2s1 (configuration not stated) | 23.1%
CCOCC1CC2(CCN(C(=O)c3ncccn3)CC2)CO1 (configuration not stated) | 33.4%
CNc1nc(C2CCCN(C(=O)C(C)C)C2)nc2c1CN(C)CC2 (configuration not stated) | 12.3%
CCc1nnc(CN(C)Cc2cccc(C(=O)Nc3cnn(C)c3)c2)o1 | 28.7%
Cc1cccc(C)c1NC(=O)c1cccc(CN2CCCC2C)c1 (configuration not stated) | 41.5%
CSCc1cc(F)ccc1CNCc1ccncc1 | 24.2%
Cc1cc(CN2CCC(CNS(=O)(=O)c3ccc(C)s3)CC2)c(C)o1 | 49.7%
CCc1c(C)nc2n(c1=O)CC(C(=O)Nc1ccccc1C)CS2 (configuration not stated) | 42.4%
O=C(Cc1csc(-c2cccc(Cl)c2)n1)NCc1cccc(C(=O)O)c1 | 34.5%
O=C(CCc1ccccc1Cl)NS(=O)(=O)c1ccc2c(c1)OCCO2 | -19.265%
CC1(C)CN=C(N2CCN(CC3CCCO3)CC2)S1 (configuration not stated) | 25.5%
CC(=O)c1cccc(S(=O)(=O)NCc2cccnc2N(C)C)c1 | 42%
O=C(C1CC1)N1CCC(Oc2ccccc2Cl)CC1 | 88.1%
O=C1CSC(c2ccsc2)c2c(n(C3CCCC3)[nH]c2=O)N1 (configuration not stated) | 63.3%

Compound | INHIBITION
Cc1occc1C(=O)N1Cc2nccn2CC(CN2CCCC2)C1 (configuration not stated) | 31.2%
Cc1nn2cccnc2c1C(=O)N1CCCC(n2ccnc2C)C1 (configuration not stated) | 2.3%
Fc1cccc(O[C@@H]2C[C@H]3CN(Cc4ccccn4)CCN3C2)c1 | 85.4%
Cc1ccc(CCC(=O)N2CCC(Nc3cccnn3)CC2)cc1 | 52.5%
O=C(O)C1(n2ccnc2)CCN(Cc2cc3ccccc3o2)CC1 | 30.9%
CCC(CO)N(Cc1ccc(F)cc1)Cc1c(C)nn(C)c1Cl (configuration not stated) | -8.66%
CC(=O)N1CCC(c2cccc(NC3CCOCC3)n2)CC1 | 11.8%
CC(=O)N1CC[C@@H]2CN(C(=O)c3ccco3)CCO[C@@H]2C1 | 48.3%
O=C(Cc1ccccc1F)N1CCN(C(=O)c2cccc(F)c2)CC1 | 27.6%
Cc1nn(CC(C)C)c(N(C)C)c1CNCc1cc2ccccc2[nH]1 | 67.3%
CCO[C@H]1CC[C@H]2[C@H]1OCCN2C(=O)c1nn(C)c2ccccc12 | 67.3%
O=C(CCc1ccccc1F)NC1CCCN(c2ccccn2)C1 (configuration not stated) | -40.55%
CCN(Cc1cnn(C)c1)S(=O)(=O)N1CCCC1c1ccco1 (configuration not stated) | 27.5%
COc1cccc(OCC(=O)N2CCCSCC2CN2CCOCC2)c1 (configuration not stated) | 44.9%
O=C(CCCc1cccs1)N1CCC(N2CCNC2=O)CC1 | 70.8%
Cc1cc(NC(=O)CCn2nc(C)c3ccccc32)n(C)n1 | 26.7%
CCCn1nnnc1COC(=O)C1COc2ccccc2O1 (configuration not stated) | 49%
Cn1ncc2c(=O)[nH]c(CN3CCCC3Cc3ccccc3)nc21 (configuration not stated) | 24%
CC(=O)N1CCC2(CC1)CNc1c(F)cccc12 | 29.5%
CC(=O)N1CCN([C@@H]2CCC[C@@H](N(C)C(=O)C3CC3)[C@H]2O)CC1 | 45.6%
Cc1nccn1CC1CCCN1S(=O)(=O)Cc1cccc(C#N)c1 (configuration not stated) | 45.7%
COc1cc(C)c(S(=O)(=O)NCc2cccnc2N(C)C)c(C)c1 | 61.7%

Compound | INHIBITION
O=C(CN1CCCC1)Nc1c2c(cc3c1CCC3)CCC2 | -3.47%
Cc1ccc(CN2CCC3(CCC(C(=O)N(C)C)O3)CC2)o1 (configuration not stated) | -7.28%
O=C1C[C@@H]2CC[C@H](CN1)N2C(=O)CCc1ccsc1 | 36.7%
CCOc1cccc(C2CC(=O)NCc3nc(N)sc32)c1 (configuration not stated) | 42.2%
Cc1ccc(CNC(c2ccccc2)c2nccn2C)cc1C (configuration not stated) | 54.9%
CC(C)(C)c1coc([C@@H]2COCCN2Cc2ncc[nH]2)n1 | 20.9%
COc1cc(C2(C(=O)NC3CCN(CC4CC4)CC3)CC2)ccc1C | 25.5%
CC(C)N1Cc2c(C(=O)N3CCOCC3)nn(C)c2C1 | 6.82%
Cc1nnc(N2CC[C@H]3C[C@H](C(=O)N4CCOCC4)O[C@H]3C2)s1 | 50%
Cc1noc(C)c1C(=O)NCC(c1ccc(F)cc1)N(C)C (configuration not stated) | 23.4%
COc1ccc(-c2ccnc3nc(N4CCCCC4)[nH]c(=O)c23)cc1 | 30.8%
Cc1nn(COc2cccc(F)c2)c(C)c1NC(=O)C1CC1 | 46.6%
Cc1cnc(C)c(-c2cc(O)c3c(c2)CN(c2nccs2)CCO3)n1 | 28.5%
Cc1nc(C(=O)N2CCN(S(=O)(=O)N(C)C)CC2)c(-c2ccccc2)s1 | 36.6%
CN(C)C[C@H]1C[C@@H]2CN(C(=O)c3ccno3)C[C@@H]2O1 | 34.9%
CC(C)n1nccc1CN1Cc2nccn2CC1c1ccccc1 (configuration not stated) | 7.39%
COc1cc(CN)c(OC)c2c1OCO2 | -3.48%
Cn1cnc2c1C(COCC1CC1)CN(C(=O)Cc1ccsc1)C2 (configuration not stated) | 11.1%
Cc1cc(C)cc(NC(=O)Nc2c(O)c3ccccc3oc2=O)c1 | 59.8%
Cn1cc2ncn(C3CCN(c4ccccc4F)CC3)c(=O)c2n1 | -6.03%
COCCNC(=O)CNC(=O)c1nc(Cc2c(Cl)cccc2Cl)no1 | 9%
CC(C)(C)OC(=O)N1CCCN1C(=O)c1cccc(F)c1F | 31.9%

Compound | INHIBITION
Clc1ccc2cccnc2c1CN1CCCC1Cn1cncn1 (configuration not stated) | 66.2%
CN(CCn1nc2ccccn2c1=O)CC(=O)N(C)C1CCCCC1 | -111%
CN(C)C(=O)N1CCOCC2(CCN(c3ccccn3)C2)C1 (configuration not stated) | -3.1%
CCN(CC)C(=O)CN1CCc2nc(C3CCNCC3)nc(NC)c2C1 | 23.9%
Cc1cc(N(C)C)nc(N2CCn3c(nnc3C(C)C)C2)n1 | 52.2%
CCC(CC)(CNC(=O)OC(C)(C)C)NC(=O)C1CCOCC1 | -50.8%
CCOC(=O)C1(NCC(=O)Nc2cc(C)ccc2OC)CCCC1 | -35%
COC(=O)c1ccoc1COC(=O)CCc1ccc(OC)c(OC)c1 | -1.58%
CC(C)c1noc(CCC(=O)NC(C)c2nnc3n2CCCCC3)n1 (configuration not stated) | 11.8%
O=C(C1CCCC1)N1C[C@@H]2CCN(c3cnccn3)C[C@@H]2C1 | 16.1%
CCC1CN(CCCO)c2ccccc2O1 (configuration not stated) | 29.8%
CC(C)Sc1ncccc1C(=O)NCc1cccc(N(C)C)c1 | 19.6%
O=C(O)c1cnc2c(Br)cccc2c1O | 27.5%
CN(Cc1nc(Cc2cccc(F)c2)no1)C1CCOCC1 | -24.2%
CC1c2ncc(COCc3ccccn3)n2CCN1C1CCCC1 (configuration not stated) | 37.8%
Cc1cccc(CN2CCS(=O)(=O)[C@@H]3CCN(C(=O)C4CC4)CC[C@@H]32)n1 | 34.9%
CC(=O)Nc1nc(CN2CCOC(Cn3nc(C)cc3C)C2)cs1 (configuration not stated) | 15.6%
O=C(Nc1cccc(CNCc2cccnc2)c1)C1CCCC1 | 39.65%
CCc1nccn1C1CCCN(C(=O)c2ccn(-c3ccccc3)n2)C1 (configuration not stated) | 52.2%
Cc1cc(C)n(CC2CCCN2CCc2ccccn2)n1 (configuration not stated) | 44.4%
CC(C)(C)CC(NC(=O)c1nc(=O)[nH][nH]1)c1ccc(F)cc1 (configuration not stated) | 22.8%
CCn1cc(CN2CCC(O)(Cn3nc(C)ccc3=O)CC2)cn1 | 6.32%

Compound | INHIBITION
CN(c1ccc(C(=O)NCCCN2CCCCC2)c(Cl)c1)S(C)(=O)=O | 70.4%
CCn1ncc2c1CN(C(=O)c1ccc3c(c1)OCO3)CC2COC (configuration not stated) | 50.7%
COc1cc(N2C[C@H](C(=O)NC3CC3)[C@@H]3CCO[C@@H]3C2)ncn1 | 12.7%
CCNC(=O)N1CCC(Nc2nccc(NCC)n2)CC1 | 20.4%
Cc1ccc2c(c1)CCCN2C(=O)c1cncc(Br)c1 | 6.88%
Cc1ccc(S(=O)(=O)NCCOc2ccc3nnc(C)n3n2)s1 | 57.4%
COc1ccc2c(ccn2CCC(=O)Nc2n[nH]c(CC(C)C)n2)c1 | 46.7%
CCN1CCN(C(=O)CCn2cccc2)CC1 | 2.69%
COc1ccccc1C1(O)CCCN(C(=O)c2ccnn2C(C)C)C1 (configuration not stated) | -24.4%
Cc1nc(-c2ccc(F)cc2)nc2c1CCN(C(=O)CN(C)C)CC2 | 37.9%
COc1ccc(C2Nc3cc(Cl)ccc3C3=NCCN32)cc1O (configuration not stated) | 28%
c1cncc(NCCNC2CCCNC2)c1 (configuration not stated) | 4.95%
Cc1cnc(N2CCC[C@@H]3CN(S(C)(=O)=O)C[C@@H]32)nc1 | 29.8%
O=C(CCc1ccncc1)NCCOc1ncc(Cl)cc1Cl | 3.87%
COCCN1CCN(c2ccc(C)nn2)Cc2ccc(C)nc21 | 51.2%
Cc1n[nH]c(C)c1Sc1ccccc1NC(=O)CN1CCCC1 | 3.17%
CC(=O)OC1CN(c2nc3c(C(F)(F)F)cccc3s2)C1 | -107%
COCC1COCCC12CCN(C(=O)Cc1ccc(F)cc1)CC2 (configuration not stated) | 0.542%
O=C(NS(=O)(=O)c1ccccc1Cl)c1cccc2c1OCCO2 | 49%
